NALP1 yeast inh – blocks the NALP1 inflammasome reconstituted in yeast | 280,000 tested, 0.61% active | S. cerevisiae NALP1/ASC/caspase-1 growth, X-gal OD620, 72 h | inhibition, % at 10 µM; in the data active = inhibition mostly above about 24%, no sharp cut-off; inactive = mostly below about 32%
TIM10 inh – inhibits growth of TIM10 yeast strain; S. cerevisiae TIM10 strain growth, BacTiter-Glo luminescence, 24 h; inhibition, % at 10 µM; 330,000 tested, 1.4% active; AID 463195;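 active = inhibition of 40% or more at the single tested concentration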;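 note: wild-type TIM10 isogenic control strain grown at permissive 25 °C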
tim10-1 inh – inhibits growth of tim10-1 mutant yeast | S. cerevisiae tim10-1 ts strain growth, BacTiter-Glo, 24 h | AID 463190 | 330,000 tested, 2.2% active | inhibition, % at 20 µM;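 active = inhibition of at least 40%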;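 note: mutant grown at 25 °C; 0% = DMSO wells with yeast and 100% = wells holding no yeast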
NALP3 yeast inh – inhibitors of NALP3 inflammasome in yeast; AID 2825; Yeast reconstituted NLRP3/ASC/caspase-1, beta-gal luminescence, 24 h; 330,000 tested, 0.39% active; inhibition, % at 10 µM;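 active = inhibition of 50% or more; inactive = inhibition below 50%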;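 note: plate controls were induced DMSO wells for no effect and uninduced yeast grown without galactose for full effect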
tim23-1 inh – tim23-1 yeast growth inhibition. S. cerevisiae tim23-1 growth, BacTiter-Glo luminescence, 24 h. 330,000 tested, 1.3% active. inhibition, % at 20 µM;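 active = growth inhibition of the mutant yeast at or above 50%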;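 note: temperature-sensitive mutant grown at 25 °C; plate controls were DMSO-treated mutant yeast for no effect and medium wells lacking yeast for full effect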
TIM10 conf – confirmation of TIM10 yeast growth inhibitors | shares compounds with TIM10 inh | S. cerevisiae tim10 strain growth, BacTiter-Glo luminescence, 24 h | inhibition, % at 10 µM | 4,600 tested, 63% active | AID 463215;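 active = inhibition of yeast growth at or above a set limit in either of two replicates at 10 µM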;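 note: this counterscreen used the strain with wild-type TIM10; 0% = yeast with DMSO and 100% = medium wells lacking yeast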
tim23-1 conf – confirmation of tim23-1 mutant yeast growth inhibitors; S. cerevisiae tim23-1 growth, BacTiter-Glo luminescence, 24 h; inhibition, % at 20 µM; 4,400 tested, 83% active; shares compounds with tim23-1 inh;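 active = inhibition above about 39% in either of two replicate wells at 20 µM, limit read from the data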;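 note: temperature-sensitive tim23-1 mutant grown at 25 °C; 0% = DMSO wells with yeast and 100% = medium wells without yeast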
* marks the source's active call; other numbers are inactive results; / = no result shown. Hits are enriched below; roughly 4.1% of the tested compounds scored in any of these assays.

SMILES | NALP1 yeast inh | TIM10 inh | tim10-1 inh | NALP3 yeast inh | tim23-1 inh | tim23-1 conf | others
C=CCN=C1CCCc2c1[nH]c1ccc(C)cc21 | 10.4 | 12.5 | -6.2 | 22.4 | 3.2 | /
COc1ccc(/C=C2\COc3ccccc3C2=O)c(OC)c1 | 18.4 | 21.6 | 14.8 | 34.6 | 54.9* | 50.2*
CCOC1(OCC)N=C(N)C2(C#N)C(c3cccc(C)c3)C12C#N (stereo unspecified) | 1.7 | 7.7 | 1.9 | -5.5 | 2.6 | /
CCOc1ccc(-c2nc(N)ncc2-c2ccc(Cl)cc2)c(O)c1 | 16.0 | 9.9 | 23.2 | 13.4 | 54.2* | -21.0
O=C(O)c1ccccc1-n1c2ccccc2c2ccccc21 | 21.2 | 14.8 | 1.4 | 0.3 | 6.2 | /
Cc1ccc2c(c1)COc1c3ccc(C(=O)NCC4CC4)cc3nn1-2 | -4.0 | 40.7* | 16.4 | 15.5 | 61.1* | 53.6* | TIM10 conf=31.1*
Cc1ccc(S(=O)(=O)N2CCN(C(=O)COC(=O)CCCOc3ccccc3)CC2)c(C)c1 | / | 16.2 | 29.1 | 11.5 | 37.9 | /
O=C(Oc1ccc2ccc(O)cc2c1)c1ccccc1Cl | 14.3 | 37.0 | 19.0 | 36.5 | 62.7* | 51.9*
COC(=O)/C(=C/c1cccnc1)NC(=O)c1ccccc1 | 20.1 | 7.4 | -7.1 | 14.3 | 1.4 | /
COC(=O)c1c(C)cc(O)c(C=O)c1O | / | 0.0 | 8.8 | 7.7 | 56.3* | 45.3*
CC1CCN(c2c(NCc3ccc(C(=O)N4c5ccccc5CC4C)cc3)c(=O)c2=O)CC1 (stereo unspecified) | 11.4 | -3.6 | 6.2 | 9.3 | 4.2 | /
O=C(Nc1nc2ccc(S(=O)(=O)N3CCCCC3)cc2s1)C1CCCO1 (stereo unspecified) | 7.1 | 33.5 | 39.7 | 14.2 | 52.5* | 46.9*
CCOc1ccc2cc(C#N)c(SCC(=O)N3CCC(C)CC3)nc2c1 | 2.5 | 59.0* | 35.7 | 9.1 | 52.4* | 50.0* | TIM10 conf=13.8
Cc1nc2ccccc2nc1Nc1cccc(Cl)c1 | 4.9 | 26.2 | 38.9 | 18.0 | 61.0* | 41.4*
Cc1ccc(NS(=O)(=O)c2c(C)[nH]c(C)c2C(=O)N2CCCCC2)cc1Cl | -10.1 | 2.7 | -5.5 | -21.3 | 14.6 | /
O=C(NC(=S)NNC(=O)c1ccccc1O)c1ccccc1 | 3.2 | 48.5* | 11.2 | 46.5 | 61.5* | -28.3 | TIM10 conf=42.3*
CCCCN(C(=O)c1ccc2c(c1)OCCO2)c1c(N)n(CCCC)c(=O)[nH]c1=O | / | 14.1 | 27.3 | 10.2 | 58.5* | 56.8*
CCc1ccc(CN(C)C(=O)c2cc(COc3ccc(-n4cncn4)cc3)on2)cc1 | 14.3 | 55.6* | 25.6 | 32.7 | 54.1* | 52.5* | TIM10 conf=46.1*
Cc1ccccc1-c1nc2cc(NC(=O)C3CC3)ccc2o1 | 19.7 | 62.9* | 16.0 | 34.7 | 70.7* | 74.7* | TIM10 conf=54.0*
COC(=O)c1ccc(NC(=O)CCN2C(=O)NC(C)(C)C2=O)cc1 | / | 1.5 | -9.1 | -1.4 | 4.6 | /
O=C(Nc1ccc2oc(-c3ccccc3F)nc2c1)c1ccc2c(c1)OCCO2 | 17.5 | 45.6* | 39.1 | 19.9 | 59.9* | 69.6* | TIM10 conf=35.6*
O=C(NC(=S)NCc1ccccc1)c1ccc2c(c1)OCO2 | 28.0 | 11.4 | 13.6 | 6.4 | 50.1* | 42.7*
N#CC1(c2ccc(NC(=O)c3ccccc3F)cc2)CCCC1 | 30.3 | 21.5 | 21.5 | -6.2 | 37.6 | /
Cc1ccccc1[C@]1(C)ON(c2ccccc2C(F)(F)F)C1=O | / | 31.4 | 9.3 | 34.7 | 52.9* | 57.6*
CCc1nnc(NC(=O)CSc2nc3c(cc2C#N)CCC3)s1 | 10.7 | -9.0 | 5.9 | 14.6 | 93.8* | 5.5
SMILES | NALP1 yeast inh | TIM10 inh | tim10-1 inh | NALP3 yeast inh | tim23-1 inh | tim23-1 conf | others
O=Cc1ccccc1OCc1ccc2c(c1)OCO2 | 23.7 | 21.8 | -0.4 | -8.1 | 56.9* | 56.1*
O=C1c2cc(Br)ccc2OC2C=CC=CC12 (stereo unspecified) | / | -1.5 | 19.3 | / | 44.0 | /
CCC1(CC)Cc2ccccc2-c2nc(NCCO)[nH]c(=O)c21 | 5.0 | 10.6 | 22.7 | 12.2 | 14.8 | /
NS(=O)(=O)c1ccc(N2N=C(c3ccccc3)CC2c2cccc(Cl)c2)cc1 (stereo unspecified) | / | 17.1 | 24.1 | / | 52.6* | 31.2
Cc1ccc(C(=O)NCC(=O)OCc2c(F)cccc2Cl)s1 | / | 13.0 | 7.2 | 16.6 | 30.0 | /
Cc1cc(C)n(-c2ccc(C(=O)N3CCN(S(=O)(=O)c4ccc(Cl)cc4)CC3)cc2)n1 | / | 5.1 | 20.9 | 22.8 | 14.5 | /
O=C(NC1CCCC1)C(c1ccco1)N(C(=O)c1ccco1)c1ccccc1 (stereo unspecified) | 11.1 | 8.2 | 19.6 | -0.9 | 26.1 | /
COc1ccccc1CCNC(=O)CN1C(=O)c2ccccc2S1(=O)=O | / | -6.2 | -1.9 | 5.3 | -4.5 | /
COC(=O)c1sccc1NC(=S)NCc1ccc(Cl)cc1 | / | 39.0 | 26.8 | 4.0 | 61.7* | 53.3*
CN(C)CCCN1C(=O)c2cccc3c(Br)ccc(c23)C1=O | 11.2 | 27.5 | 38.5 | 2.8 | 61.8* | 71.0*
Cc1ccc(N(C(=O)c2csnn2)C(C(=O)NC2CCCC2)c2cccnc2)c(C)c1 (stereo unspecified) | 1.0 | -16.3 | 2.9 | -7.1 | 13.1 | /
O=C(NC(=S)NCc1ccc(Cl)cc1)c1ccco1 | / | -4.4 | 13.8 | 21.5 | 50.6* | 45.1*
O=C(N/N=C/c1ccc([N+](=O)[O-])s1)c1ccncc1 | 19.4 | 38.9 | 33.8 | 18.6 | 62.9* | 66.7*
CC(CN1CCOCC1)OC(=O)c1ccc2c(c1)OCCO2 (stereo unspecified) | 27.3 | 41.4* | 24.2 | 7.2 | 72.1* | 47.2* | TIM10 conf=12.5
CC(C)Cn1cnc2c(c(-c3ccccc3)c(-c3ccccc3)n2Cc2ccco2)c1=N | -5.4 | -13.3 | 30.9 | 17.8 | 75.6* | 40.7*
Cn1c(=O)c2c(O)c(C=NCc3ccccc3)c(=O)n(C)c2n(C)c1=O | 3.4 | 10.7 | 4.8 | 12.0 | 12.2 | /
N=c1n(CCN2CCCCC2)c2ccccc2n1CC(=O)c1ccc(Cl)c(Cl)c1 | 25.3 | -16.8 | 14.1 | 39.6 | -34.6 | /
Cc1ccc(C(=O)Nc2nc(C(C)(C)C)cs2)s1 | 3.3 | -4.3 | 8.7 | 16.5 | 52.1* | 42.5*
Fc1ccccc1-c1nc(NCc2ccccc2)c2ccccc2n1 | -2.7 | 6.3 | 35.2 | 11.1 | 50.3* | 38.2
Fc1ccc(/C=N/n2c(C3CCCCC3)n[nH]c2=S)cc1 | 10.3 | 34.4 | 35.2 | 22.0 | 71.1* | 31.5
Cc1ccc(C(C[N+](=O)[O-])Sc2ccc(N)cc2)cc1 (stereo unspecified) | 25.6 | 56.0* | 38.7 | 48.9 | 74.5* | 90.2* | TIM10 conf=50.6*
O=C(N/N=C/c1ccc(Br)s1)c1cccs1 | 1.1 | 35.0 | 18.9 | 23.5 | 56.6* | 62.8*
O=[N+]([O-])c1ccc(Cl)cc1Sc1nc2ccccc2o1 | 9.1 | 19.9 | 12.9 | -11.9 | 24.3 | /
CCc1c(C2(O)CCCCC2)[nH]c2cc(C(F)(F)F)ccc12 | 4.5 | 50.8* | 36.2 | 13.4 | 67.1* | -14.2 | TIM10 conf=61.3*
